# FUS yeast rescue – FUS proteinopathy suppression in yeast. S. cerevisiae FUS-expressing, growth rescue, OD600, 24 h. Potency, µM (series often up to 76.6 µM), actives largely listed as activators. actives 0.24% (n = 390,000). AID 1347120; note: nearly all actives have a fitted effect of over 55% in size
#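 Yeast FUS proteinopathy model; galactose-induced FUS (2%), starting OD 0.005. Cpds in dilution series, 24hr, 30C, 99% humidity. Abs 600 nm growth. Pos ctrl CP55940 (top 92uM final); neg ctrl DMSO.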
# Abeta yeast res – A-beta toxicity reversal in yeast | yeast expressing A-beta42, growth rescue, OD600, 48 h; response scale: 0% DMSO, 100% iron-clioquinol control | Potency, µM (series often up to 46.1 µM), hits mostly activators | actives 0.063% (n = 410,000); note: nearly all actives have a fitted effect of over 55% in size
#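 Growth rescue measured by 600 nm absorbance after 48 h yeast culture at 30 C with compound. Values normalized between DMSO and an equimolar ferric chloride plus clioquinol control.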
# Mito fusion yeast – inhibitors of mitochondrial division or activators of mitochondrial fusion. S. cerevisiae fusion-defective mutant growth rescue, CellTiterGlo 48 h. Potency, µM (doses to about 46.1 µM), usual class: activators. actives 0.23% (n = 320,000). AID 485298; note: nearly all actives have a fitted effect of over 45% in size
#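 Temperature-sensitive fusion-defective S. cerevisiae (e.g. fzo1-1, mgm1-5) were grown with compound in YPEG medium (3% ethanol, 3% glycerol) for 48 hours at 37C. Growth rescue was measured as viability by CellTiterGlo luminescence after 10 minutes at ambient.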
# aSyn yeast inh – rescues yeast growth from alpha-synuclein toxicity. Potency, µM (series often up to 46.1 µM), actives largely listed as activators. Yeast expressing alpha-synuclein, growth rescue, BacTiter-Glo, 24 h. AID 652106. actives 0.14% (n = 370,000); note: nearly all actives have a fitted effect of over 65% in size
#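 Rescue of yeast growth: cells expressing toxic alpha-synuclein, induced in galactose at OD600 0.02, incubated with compound 24 h at 30 C. ATP luminescence quantified growth; inhibitors of toxicity appear as activators.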
# TDP43 rescue – rescues yeast growth from TDP-43 toxicity; TDP-43 expressing yeast growth rescue, BacTiter-Glo, 24 h; Potency, µM (doses to about 46.1 µM), usual class: activators; actives 1.8% (n = 410,000); note: nearly all actives have a fitted effect of over 50% in size
#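 Growth rescue of TDP-43-toxic yeast measured as ATP luminescence (BacTiter-Glo). Cells grown to mid-log in raffinose, induced in galactose at OD600=0.02, exposed to compound 24 hr at 30 deg C.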
# A number is an active result; . = inactive; ? = inconclusive; / = no result given; ! = a repeat was not active; [ ] = remark or other dose. Most compounds without a hit are left out; they make up all but 2.2% or so of the library. Calls come from the whole dose curve; as a rule, active = well fitted curve in the direction sought with a large enough effect; inconclusive = small, poorly fitted or top-dose-only effect, or another doubt; inactive = no such curve, though single readings can be large; an effect the other way counts as inactive or inconclusive.
SMILES,FUS yeast rescue,Abeta yeast res,Mito fusion yeast,aSyn yeast inh,TDP43 rescue
CCCn1c(SCC(=O)Nc2ccccc2OC)nnc1-c1ccco1,.,.,.,.,.
CCN(Cc1ccccc1)C(=S)NC(=O)c1ccccc1Br,.,10µM,.,.,.
O=C(c1ccco1)c1cn(CCOc2ccc(Cl)cc2)c2ccccc12,.,.,/,/,.
COCCNc1nc2cc(-c3ccccc3C)sc2c(=O)n1C,?,.,/,.,.
Oc1sc(C=Nc2ccc(F)cc2)c2ccccc12,.,.,.,.,0.63µM
Cc1ccc(C(=O)NC2CCSC2=O)cc1 (stereo not given),.,.,.,.,.
Cc1cnc(NC(=O)CSc2ccc(Cl)cc2)s1,.,?,.,.,11µM
O=C(O)c1ccccc1-n1c2ccccc2c2ccccc21,.,.,.,?,20µM
COc1ccccc1N1CCN(C(=O)c2ccncc2)CC1,.,.,.,.,.
CCOc1ccc(C(=O)N2CCC(c3nc4ccccc4o3)CC2)cc1,.,.,/,/,.
COc1ccc(CCN2CC(C(=O)OCC(=O)Nc3c(C)nn(-c4ccccc4)c3C)CC2=O)cc1OC (stereo not given),.,.,.,.,.
O=[N+]([O-])c1cc(C(F)(F)F)ccc1Oc1cccnc1[N+](=O)[O-],.,.,.,.,.[0.397 µM]
CCC(c1nnnn1C1CCCC1)N1CCN(c2ccccc2F)CC1 (stereo not given),.,.,.,.,.
Cc1cc(F)ccc1S(=O)(=O)Nc1ccccc1C(=O)N1CCCC1,.,.,.,4.5µM,.
O=C(N1CCN(c2ccccn2)CC1)N1c2ccccc2Sc2ccccc21,.,.,11.2µM,.,.
Cc1cccc(CN2[C@@H](CC(C)C)COCCS2(=O)=O)c1,.,.,/,.,.
CN(C)c1nc(Nc2ccc(Cl)cc2)nc(OCC#N)n1,.,.,.,.,11µM
COc1ccc(C)cc1N1CC(C(=O)OCc2nc(N)nc(Nc3ccccc3C)n2)CC1=O (stereo not given),.,.,.,.,.
Cc1ccc(C)c(-c2ccc(=O)n(Cc3ccc(F)cc3Cl)n2)c1,?,.,?,?,22µM!
COc1ccc(Cl)cc1NC(=O)COC(=O)Cc1cccs1,.,.,.,.,10µM
COc1ccccc1-c1cc(-c2ccc(O)cc2)nc(N)c1C#N,.,.,.,.,32µM
Clc1cc2cccnc2c2ncccc12,.,.,.,.,.
Cc1cccc(C(=O)O/N=C(\N)c2ccc(Cl)cc2)c1,.,.,.,.,10µM
O=C(CSc1nc2ccccc2n1Cc1cccc(F)c1)NCc1ccccc1,.,.,/,/,22.4µM
CCOc1ccccc1NC(=O)CSc1ccc(-c2ccco2)nn1,.,.,.,.,?
SMILES,FUS yeast rescue,Abeta yeast res,Mito fusion yeast,aSyn yeast inh,TDP43 rescue
C/C(=N\NC(=S)NCC(C)(C)C)c1cc(F)cc(F)c1O,.,?,.,.,13µM
COc1ccc(OC)c(/C=C2\SC(N3CCCC(C)C3)=NC2=O)c1 (stereo not given),.,.,13µM,.,.
Cc1cc(C)c(NC(=O)CN2C(=O)NC3(CCCc4ccccc43)C2=O)c(Cl)c1 (stereo not given),.,.,.,.,.
CCOc1cc(/C=C2\COc3ccccc3C2=O)cc(Br)c1OCC(=O)N(C)C,?,.,.,?,22.4µM
Cc1ccc(NC(=O)C2CCN(C(=O)c3cnn(-c4ccccc4)c3-n3cccc3)CC2)cc1C,.,.,/,/,.
O=C(Nc1ccc(Nc2ccccc2)cc1)c1ccc(Br)o1,/,.,.,.,.
O=C(OCC(=O)N1CCc2ccccc21)c1c2c(nc3ccccc13)CCCCC2,/,.,?,.,22µM
COc1ccc([C@H]2CC(=O)C=C(c3ccc(C)c([N+](=O)[O-])c3)C2)cc1,?,.,?,.,35.5µM
COc1cccc(NC(=O)COC(=O)c2nc(Cl)ccc2Cl)c1,.,.,.,.,16µM
COc1cccc(N/C=C/C(=O)c2ccc(OC)c(OC)c2)c1,.,.,.,?,.
Cc1cccc(C(=O)N2CCC(=O)N([C@H](COCc3cccc(Cl)c3)Cc3ccccc3)CC2)c1,?,.,/,?,35.5µM
COc1ccccc1C(=O)O/N=C(/c1ccncc1)c1ccc([N+](=O)[O-])cc1,/,.,.,.,28µM
CCOc1nc(NCCO)nc(NCCC2=CCCCC2)n1,.,.,.,.,.

# Bioassay records as filed in PubChem BioAssay.
